# High-throughput results deposited in PubChem by National Center for Advancing Translational Sciences (NCATS).
# TRb-SRC2 inh: TRbeta-SRC2 interaction inhibition | TRbeta-SRC2 peptide binding, fluorescence polarization; receptor liganded with 1 µM T3 | hit rate 0.065% among 280,000 | Potency, µM (titrated, usually from 106 µM), inactives show at the highest dose activity change, negative = inhibition, hits mostly inhibitors | P10828;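 further: potency means the concentration at half of the fitted maximal effect; plate controls were bound peptide for no effect and peptide without receptor for full effect; nearly all actives have a fitted effect of over 50% in size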
#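 Each compound concentration gave % activity, normalized to unbound and bound Texas Red SRC2 controls, from polarization read after 5 hr ambient incubation with T3-loaded human TRb LBD.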
# KDM4E inh: inhibitors of human JMJD2E histone demethylase | B2RXH2 | JMJD2E catalytic domain, FDH-coupled NADH fluorescence (FDH is formaldehyde dehydrogenase) | Potency, µM (titrated, usually from 57.1 µM), for inactives: at the highest dose activity change, negative = inhibition, actives largely listed as inhibitors | hit rate 1.6% among 230,000 | AID 2147; active means well fitted inhibition curve with a large enough effect, not every such curve was filed as active; inconclusive means small, poorly fitted or top-dose-only effect, or another doubt; inactive means no such curve, though single readings can be large or run the other way;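 further: potency means the concentration at half of the fitted maximal effect; 0% = wells with enzyme and -100% = buffer wells without enzyme; nearly all actives have a fitted effect of over 50% in size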
# Target sequence (B2RXH2 1-337 limits assumed): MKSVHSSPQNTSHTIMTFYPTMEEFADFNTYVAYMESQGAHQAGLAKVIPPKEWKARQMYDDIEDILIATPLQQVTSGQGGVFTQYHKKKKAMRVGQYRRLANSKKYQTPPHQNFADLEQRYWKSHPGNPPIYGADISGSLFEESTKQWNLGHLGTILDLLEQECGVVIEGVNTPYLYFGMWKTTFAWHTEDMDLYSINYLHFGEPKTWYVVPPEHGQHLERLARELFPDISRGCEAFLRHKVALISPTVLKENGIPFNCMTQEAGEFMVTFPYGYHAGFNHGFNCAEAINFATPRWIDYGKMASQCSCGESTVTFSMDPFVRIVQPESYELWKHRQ
# HTT aggregate: inhibitors of mutant huntingtin aggregate formation in PC12 cells. PC12 HttQ103-GFP aggregates, Acumen cytometry, 40 h. hit rate 1.1% among 220,000. Potency, µM (series often up to 46.1 µM), without a hit: at the top dose activity change, negative = inhibition, most hits filed as inhibitors. AID 1688; further: potency means the concentration at half of the fitted maximal effect; on the % scale 0 is the no-effect control and ±100 the full control effect; nearly all actives have a fitted effect of over 60% in size
#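 Compounds (qHTS titration) were added to PC12 cells expressing an ecdysone-driven HTT exon 1 Q103–GFP fusion after induction with 100 nM tebufenozide. Aggregate formation was measured as GFP objects in cell lysates.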
# HTT cytoprotect: protects HTT-Q103 PC12 cells, measured by ATP | PC12 HTT-Q103 induced, cytoprotection, ATP luminescence, 40 h | Potency, µM (doses to about 56.4 µM), for the others: cytoprotection (ATP increase), actives largely listed as activators | hit rate 0.14% among 230,000; further: potency means the concentration at half of the fitted maximal effect; % of control where 0% means no effect; nearly all actives have a fitted effect of over 45% in size
#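 Quantitative HTS on tebufenozide-induced (100 nM) PC12 cells expressing HTTQ103 exon 1–GFP; compounds tested as a concentration series; survival measured via cellular ATP.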
# Coupling enz: counter-screen for Giardia aldolase inhibitors: coupling enzyme system; coupling enzyme system counterscreen, AmpLite Red fluorescence; activity change, negative = inhibition, % at 58.2 µM, hits read low; hit rate 0.67% among 290,000; AID 2472; in the data active means activity change below about -30%; further: on the % scale 0 is the no-effect control and ±100 the full control effect
#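 Counterscreen of the coupled detection system alone, without aldolase: glyceraldehyde-3-phosphate coupling enzymes plus AmpLite Red readout. Compounds at 57.5 uM final, 10 min RT preincubation, 20 min RT reaction, fluorescence 525/598 nm.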
# TexasRed fluor: Texas Red fluorescence interference in TRb-SRC2 counter-screen; TRb/SRC2 Texas Red total fluorescence interference; Potency, µM (series often up to 106 µM), for the others: top-dose fluorescence change, negative = quenching; hit rate 0.29% among 280,000; AID 1479; active means well fitted curve in either direction with a large enough effect; inconclusive means small, poorly fitted or top-dose-only effect; further: potency means the concentration at half of the fitted maximal effect; on the % scale 0 is the no-effect control and ±100 the full control effect
#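 Flags fluorescent or light-absorbing compounds by total fluorescence, S + 2P, at 555 nm excitation and 632 nm emission. Mixture: 20 nM Texas Red SRC2 peptide, 0.6 uM human TRb LBD, 1 uM T3, 5% DMSO; compound exposure 5 h at ambient temperature.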
# An asterisk follows results filed as active; ? = inconclusive; . = not tested or not shown; [ ] = dose if it differs, or a comment. In the library only some 2% were active in any assay of this set; here they are far more common. Unless noted, the call rests on the fitted dose curve; in most records, active means well fitted curve in the direction sought with a large enough effect; inconclusive means small, poorly fitted or top-dose-only effect, or another doubt; inactive means no such curve, though single readings can be large; an effect the other way counts as inactive or inconclusive.
SMILES,TRb-SRC2 inh,KDM4E inh,HTT aggregate,HTT cytoprotect,Coupling enz,TexasRed fluor
NC(=O)c1sc2nc3c(c(-c4ccco4)c2c1N)CCC3,-9%,-5%,4.5µM*,?,-25,-4%
O=C(O)C1OC(Oc2c(-c3ccc(O)c(O)c3)oc3cc(O)cc(O)c3c2=O)C(O)C(O)C1O (centres undefined),1%,4.5µM*,-8%,.,0,-17%
Oc1c(C(Nc2ccccn2)c2cccnc2)cc(Cl)c2cccnc12 (centres undefined),0%,?,7.1µM*,-59%[10 µM],0,-1%
Nc1c(C(=O)NC2CC2)sc2nc3c(c(-c4ccco4)c12)CC/C3=C/c1ccco1,-2%,?,22%,10%[10 µM],-35*,2%
Cc1ccc(S(=O)(=O)c2c(N)n(CCCN(C)C)c3nc4ccccc4nc23)cc1,-9%,?,-25%[9.22 µM],-5%[10 µM],3,-1%
O=c1c2ccccc2nc2n1CCC2,-10%,8.9µM*,17%,1%,4,-2%
O=C(CCCCCNC(=O)c1ccccc1)N/N=C/c1ccc(O)cc1O,3%,20µM*,-31%,10%[10 µM],0,2%
O=C1CCCC/C1=C\Nc1ccc(O)cc1,45µM*,?,7%,?,-68*,?
C=CCN=c1scc(C)n1/N=C/c1ccc(O)c(O)c1,-8%,16µM*,?,-8%[10 µM],-10,-4%
COc1ccc(/C(C)=N/NC(=O)c2cc(-c3cccnc3)nc3ccccc23)cc1,5%,1%,-1%,-6%[10 µM],1,5%
Cc1ccc(S(=O)(=O)/N=C2\C=C(Nc3cccc(C(=O)O)c3)C(=O)c3ccccc32)cc1,.,.,.,.,-47*,.
O=C1OC(C(=O)Nc2cc(C(F)(F)F)ccc2Cl)Cc2ccccc21 (centres undefined),-6%,.,.,.,.,?
Clc1cccc(Nc2ncnc3c2nc2n3CCCCC2)c1,0%,.,.,.,.,?
CC(=O)Nc1nonc1-c1nnc(SCC(=O)Nc2cccc(C)c2C)n1-c1ccccc1,0%,.,.,.,.,7%
COc1ccc(-c2ccc(/C=N/N3C(=O)C4C5C=CC(C6CC56)C4C3=O)o2)c([N+](=O)[O-])c1 (centres undefined),-7%,4%,-1%,6%[10 µM],0,-1%
COCCn1c(C)cc(/C=C2/NC(=O)N(c3cccc(Cl)c3)C2=O)c1C,0%,?,12%,.,-3,-2%
O=c1cc(-c2ccc(O)c(O)c2)oc2ccccc12,8%,8.9µM*,.,-176%,-20,-23%
CNC(=O)c1c(NC(=O)Cc2coc3ccc(C)cc23)sc2c1CCCC2,-1%,.,.,.,.,?
COC(=O)c1cc2sc(C)cc2n1Cc1nc(-c2cccc(Br)c2)oc1C,0%,.,.,.,.,2%
O=C(O)c1ccc2c(c1)C(=O)N(CCc1ccc(O)cc1)C2=O,2%,.,.,.,7,-4%
CCc1ccc(S(=O)(=O)Nc2cc(SCC(=O)O)c(O)c3ccccc23)cc1,-1%,?,12%[9.22 µM],?,-42*,-6%
C#CCOCCOCCOCCNc1nc(N2CCN(C(=O)[C@H]([C@@H](C)CC)n3cc([C@@H](N)CO)nn3)CC2)nc(N2CCN(C(=O)[C@H](CCCCN)n3cc([C@@H](N)C(C)CC)nn3)CC2)n1 (some centres undefined),-8%,-1%,2%[9.22 µM],-1%[10 µM],3,-2%
O=C(O)c1ccccc1Nc1ccccc1C(=O)O,-2%,8%,5%,-27%,1,-5%
COc1ccccc1C(=O)NCC(=O)N/N=C/c1cc(Br)ccc1OC(=O)/C=C\c1ccco1,4%,-23%,2%,.,-8,-2%
CC(C)C[C@H](NC(=O)[C@H](CC(C)C)NC(=O)[C@H](Cc1ccccc1)NC(=O)[C@@H](N)CO)C(=O)N[C@@H](CCCN=C(N)N)C(=O)N[C@@H](CC(N)=O)C(=O)O,7%,.,.,.,5,2%
